Drawing on PubChem BioAssay (EPA / NIEHS), this text covers outcome and AC50 for 50 compounds.

A short description of assay [1]: CEETOX_H295R_MTT_cell_viability: Viability Assessment in the CeeTox HT-H295R MTT Assay (AID 2283718; active = hit-call score of the fitted dose curve at least 0.9, where 1 is the maximum; inactive = score below 0.9;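 as to AC50: curve fitted both ways so AC50 may mark viability loss or gain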). The gist of the method:
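H295R cells prestimulated 48 h with 10 uM forskolin, then exposed 48 h to test chemical (0.1% DMSO final). Viability by MTT (0.5 mg/ml, 4 h, 37 C), absorbance 570/650 nm; percent change versus DMSO, bidirectional fit.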

Assay [2] can be described thus: ArunA_CellTiter_hNC: Viability Assessment in the ArunA Biomedical's Oris Neural Crest (hNC) Cell Migration Assay (AID 2283752). The gist of the method: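 Seed 60,000 hNC cells per well onto Matrigel in basal growth medium containing LIF and bFGF. Incubate 16 h at 37C. Replace with test medium containing chemical for 72 h, then assess viability by CellTiter Aqueous One.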

Assay [3] is described as follows: ArunA_Migration_hNP: ArunA Biomedical's Oris Neuroprogenitor (hNP) Cell Migration Assay (AID 2283754). The essentials:
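Readout is calcein-AM fluorescence (ex494/em517) of cells migrating into the detection zone, relative to DMSO. hNP1 cells (H9-derived) grown on Matrigel behind stoppers 16 h, then stoppers pulled and chemical applied 72 h; cytochalasin D as control.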

The nature of assay [4]: ArunA_Migration_hNC: ArunA Biomedical's Oris Neural Crest (hNC) Cell Migration Assay (AID 2283755). The essentials:
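Calcein-AM fluorescence (ex494 nm/em 517 nm) in the stopper-defined detection zone quantifies migration of hNC cells after 72 h chemical exposure; 60,000 cells/well plated on Matrigel with LIF and bFGF, 16 h pre-incubation. DMSO baseline.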

Assay [5] can be described thus: ArunA_NOG_NucleusCount: ArunA Biomedical's Neurite Outgrowth (NOG) Assay for Nucleus Count (AID 2283756). The gist of the method: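 Viable neuron count, from Hoechst nuclei passing size and intensity gates, imaged at 20x on differentiated H9-derived human neurons. Exposure lasted 48 h from seeding; activity was scored relative to DMSO.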
Assay [6] is described as follows: ArunA_NOG_NeuriteLength: ArunA Biomedical's Neurite Outgrowth (NOG) Assay for Neurite Length (AID 2283757). The gist of the method: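 Total neurite length per neuron, from traced βIII-tubulin-labelled processes longer than 10 um on viable Hoechst-gated cells, was scored as decrease from DMSO. Cells were hESC (H9)-derived neurons given 48 h chemical exposure immediately after seeding.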

Assay [7] can be described thus: ArunA_NOG_NeuritesPerNeuron: ArunA Biomedical's Neurite Outgrowth (NOG) Assay for Neurites Per Neuron (AID 2283758). The essentials:
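Differentiated human H9-derived neurons exposed to chemicals for 48 h from seeding, then stained with Hoechst and βIII-tubulin/DyLight 488. Automated imaging counted neurites (processes >10 um) per valid neuron; loss of signal versus DMSO scored.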

Assay [8] in a line: Tanguay_ZF_120hpf_ActivityScore_legacy: (Legacy) Oregon State University Tanguay Lab 120 Hour Post-fertilization zebrafish Assay Score for Activity (AID 2283742).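 As to AC50: dechorionated Tropical 5D wild-type zebrafish embryos held singly per well; static exposure from 6 hpf until 120 hpf at 28 °C.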 The gist of the method:
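In this whole-embryo screen, dechorionated zebrafish were exposed from 6 hpf until 120 hpf at 28C under a 0.64% DMSO vehicle. Developmental malformations and death were recorded by brightfield microscopy as binary endpoints.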

The test system of assay [9] is Thyroperoxidase (TPO), gene 445522. Description: CCTE_Simmons_GUA_TPO: CCTE's Guaiacol Assay for Thyroperoxidase (TPO) Inhibition, Simmons Lab (AID 2283750). The gist of the method: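 Porcine thyroid microsomes (25 ug) in 200mM potassium phosphate, preincubated 30 s at 37C with compound (8 concentrations, 5 nM–87.5 uM) and 35mM guaiacol; 1mM H2O2 starts reaction. Absorbance change at 450nm over first 80 s; loss of signal versus DMSO, three replicates.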

The nature of assay [10]: ArunA_CellTiter_hNP: Viability Assessment in the ArunA Biomedical's Oris Neural Crest (hNC) Cell Migration Assay (AID 2283753). The gist of the method: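 Viability read with CellTiter 96 Aqueous One after 72 h chemical exposure of human hNP1 neuroprogenitors, which were plated on Matrigel in LIF/bFGF medium 16 h beforehand. Endpoint fitted in positive direction relative to DMSO.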

Results filed as inconclusive are left out. The source made the active and inactive calls. The calls were made as follows, unless noted: active = hit-call score of the fitted dose curve at least 0.9, where 1 is the maximum; inconclusive = response in the unintended direction; inactive = score below 0.9.

Broadly, the AC50 is the concentration giving half of the maximal activity seen. Turning to `COC(=O)c1ccc(O)cc1`, the result in [1], in assay [2], in assay [3] and in assay [4] was inactive. The concentration at half-maximal activity (AC50) in assay [5] is 13.7 µM (active); in [6], 18.1 µM (active); in assay [7], 17.4 µM (active).

Consider `C[C@]12C=CC(=O)C=C1CC[C@@H]1[C@@H]2C(=O)C[C@@]2(C)[C@H]1CC[C@]2(O)C(=O)CO`, for which the AC50 in assay [1] is 0.844 µM (active). Further, the result in assay [8] was inactive.

On to `O=C(OCCCCCOC(=O)c1ccccc1)c1ccccc1`, for which the outcome in [1] and in assay [8] was inactive.

As to `Oc1ccc2ccccc2c1N=Nc1ccccc1`, the outcome in assay [1], in assay [2], in assay [3] and in assay [4] was inactive.

Turning to `Nc1ccc2c(c1)C(=O)c1ccccc1C2=O`, in assay [1], the compound was classed as inactive.

With `CCCCCC(=O)O`, the compound was classed as inactive in [8].

On to `CCOC(=O)C(C)(C)Oc1ccc(Cl)cc1`, for which the AC50 in [8] was 37.7 µM (active).

As to `COc1ccc(C)cc1N`, the call in [1] was inactive.

As to `CC=Cc1ccc(O)c(OC)c1`, the compound was classed as inactive in [1].

Turning to `O=C(O)CCCCC(=O)O`, the result in assay [8] was inactive.

With `CC(CO)OC(C)CO` (stereo not given) (tested in a mixture with another compound), the call in assay [8] was inactive.

As for `Cc1oc(-c2ccccc2)nc1CCOc1cccc2c1ccn2CCC(=O)O`, in [1], the compound was called inactive.

On to `Cc1cc(NC(=O)C(=O)O)cc(C)c1Oc1ccc(O)c2c1CCC2`, for which the compound was classed as inactive in assay [1], in assay [2], in [3], in [4] and in [5].

`Cc1c(C(=O)O)c(O)cc2c1C(=O)c1c(O)c([C@@H]3O[C@H](CO)[C@@H](O)[C@H](O)[C@H]3O)c(O)c(O)c1C2=O`: in assay [1], the call was inactive.

Regarding `Cc1cccc([N+](=O)[O-])c1C`, in assay [8], the result was inactive.

Turning to `C=CCOC(=O)c1ccccc1C(=O)OCC=C`, the result in assay [1] was inactive.

As for `CCOc1ccc2c(c1)C(C)=CC(C)(C)N2`, the compound was classed as inactive in assay [1]. The AC50 in [9] was 130 µM (active).

For the compound `CNCc1cc(F)ccc1Oc1ccc(Cl)c(Cl)c1`, the compound was classed as inactive in assay [8].

Turning to `CCCCCCCC=O`, the result in assay [8] was inactive.

For the compound `COc1ccc2c(c1)c(CC(=O)O)c(C)n2C(=O)c1ccc(Cl)cc1`, in assay [1], the call was inactive.

As to `COc1ccc(S(=O)(=O)N2C(=O)[C@@](c3ccccc3OC)(N3C[C@H](O)C[C@H]3C(=O)N(C)C)c3cc(Cl)ccc32)c(OC)c1`, the AC50 in assay [1] was 3.43 µM (active). For the same compound, the result in assay [8] was inactive.

As to `CN1CCN(Cc2cc(-c3ccc4[nH]c(=O)oc4c3)co2)[C@@H](c2ccc(F)cc2)C1`, the compound was classed as inactive in assay [1] and in [8].

As to `C=CCc1ccc(O)c(OC)c1`, the result in [1] and in [8] was inactive.

Take `Nc1ccccc1N`: the compound was classed as inactive in assay [1].

Regarding `Cc1nc(C)nc(N2C[C@@H](C)N(c3ccnc([C@@H](C)O)n3)[C@@H](C)C2)n1`, the result in assay [1] was inactive.

In the case of `NC(=O)Cn1c(=O)cc(CCN2CCN(c3nccc4sccc34)CC2)c2ccc(F)cc21`, the compound was classed as inactive in assay [1].

`CC1(C)CC(N=C=O)CC(C)(CN=C=O)C1` (stereo not given): the AC50 in [1] is 22.3 µM (active). For the same compound, the outcome in assay [8] was inactive.

For `Cc1cccc(Nc2cc(Cl)nc(SCC(=O)O)n2)c1C`, the result in [1] and in assay [8] was inactive.

For the compound `CCCCCCCCCCCCCCCC`, the result in assay [8] was inactive.

Turning to `c1cc(-c2ccncc2)ccn1`, the compound was classed as inactive in assay [1] and in assay [8].

Consider `Cc1nc(-c2ccc3c(c2)CCN(CCC2CCC(NC(=O)/C=C/c4ccc(F)cc4)CC2)CC3)no1` (stereo not given), for which the compound was called inactive in [1].

`Oc1ccc2c(c1)OC[C@@H](N1CCC(O)(c3ccc(F)cc3)CC1)[C@H]2O`: the outcome in assay [1] was inactive.

As for `CCCc1cc(=O)[nH]c(=S)[nH]1`, the result in [3], in assay [4], in assay [5], in assay [6] and in assay [7] was inactive.

`CCCCCCCCCCCC(=O)OC`: in assay [8], the compound was called inactive.

On to `CCCCc1ccc2c(n1)[C@@H](c1ccc(OC)cc1C[C@H](C)C(=O)O)[C@H](C(=O)O)[C@H]2c1ccc2c(c1)OCO2`, for which the outcome in assay [2], in [10], in assay [3], in [4] and in assay [5] was inactive.

Consider `C1CCC(SSC2CCCCC2)CC1`, for which the call in [8] was inactive.

As to `CCOC(=O)CCC(=O)OCC`, the result in assay [8] was inactive.

`Cc1cccc(C)c1O`: the outcome in assay [8] and in [9] was inactive.

As to `NCCO`, the compound was called inactive in assay [8].

With `Nc1nc(N)c2nc(CNc3ccc(C(=O)N[C@@H](CCC(=O)O)C(=O)O)cc3)cnc2n1`, in assay [8], the compound was classed as inactive.

On to `CCCCCCCCCCC`, for which, in assay [8], the compound was called inactive.

On to `COCCOC[C@H](CC1(C(=O)NC2CCC(C(=O)O)CC2)CCCC1)C(=O)Oc1ccc2c(c1)CCC2` (stereo not given in full), for which the compound was classed as inactive in assay [8].

For the compound `O=c1c(O)c(-c2ccc(O)c(O)c2)oc2cc(O)cc(O)c12`, the compound was called inactive in [8] and in assay [2]. In addition, the AC50 in assay [10] was 3.88 µM (active); in [3] it was 3.08 µM (active); in [4] it was 2.36 µM (active); in assay [6] it was 9.45 µM (active); in assay [7], 7.94 µM (active).

As to `CC(=O)OCCOCCOCCOC(C)=O`, in [8], the result was inactive.

With `Cc1ccc(C)c(C)c1`, the compound was classed as inactive in [8].

On to `CC(=O)C(C)=CC1C(C)=CCCC1(C)C` (stereo not given), for which, in [8], the result was inactive.

`CCNc1cccc(C)c1`: the call in assay [8] and in assay [9] was inactive.

Consider `CCCCCCCCCCCCCO`, for which the compound was classed as inactive in assay [8].

Consider `CC(=O)OC/C=C(\C)CCC=C(C)C`, for which, in [8], the outcome was inactive.

As to `CCCCC(CC)COC(=O)CC(C(=O)OCC(CC)CCCC)S(=O)(=O)O` (stereo not given), the compound was classed as inactive in [8], in assay [2], in [5], in assay [6] and in [7]. Besides, the figures for the half-maximal activity concentration (AC50) in assay [10], in assay [3] and in assay [4] were 7.54 µM (active), 77.9 µM (active) and 28.7 µM (active), respectively.
